Most compounds without a hit are left out; they make up all but 3.5% or so of the library.
TMEM16A act = activators or potentiators of mouse TMEM16A chloride channel; Q8BHY3; HEK293 TMEM16A/YFP-H148Q/I152L, iodide quench fluorescence; hits give low values; B-score at 10 µM; 0.3% of 340,000 active;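 active = fluorescence-ratio B-score plate-corrected deviation score at least 3 library SD below zero, with starting fluorescence score within 5 deviations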;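 note: channel opened by trigger with iodide after compound preincubation; score built on the fluorescence ratio of max minus min over baseline; more negative score means more quench and so TMEM16A activation or potentiation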
KCNK3 inh = human KCNK3 channel inhibition, primary screen | O14649 | AID 602410 | 0.84% of 340,000 active | B-score at 10 µM | CHO-KCNK3 thallium flux, FluxOR fluorescence; hits give low values;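 active = B-score under library mean minus 4 SD, starting fluorescence ratio at most library mean plus 5 SD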;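 note: more negative B-score means stronger inhibition of thallium flux through KCNK3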
Target sequence (O14649 whole entry, looked up): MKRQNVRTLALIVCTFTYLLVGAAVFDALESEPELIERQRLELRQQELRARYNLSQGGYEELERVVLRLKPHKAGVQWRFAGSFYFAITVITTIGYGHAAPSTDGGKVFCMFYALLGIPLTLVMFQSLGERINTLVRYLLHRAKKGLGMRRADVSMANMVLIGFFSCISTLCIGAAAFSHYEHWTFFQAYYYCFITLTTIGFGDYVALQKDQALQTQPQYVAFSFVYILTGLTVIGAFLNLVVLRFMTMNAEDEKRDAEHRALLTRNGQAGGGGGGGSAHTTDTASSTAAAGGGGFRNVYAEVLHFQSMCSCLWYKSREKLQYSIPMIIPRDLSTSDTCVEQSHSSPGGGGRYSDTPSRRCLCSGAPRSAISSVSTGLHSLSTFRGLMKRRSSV
Kir21 inh = blocks the mouse Kir2.1 inward-rectifier potassium channel. B-score at 10 µM. HEK293-Kir2.1, FluxOR thallium flux fluorescence; hits give low values. 0.85% of 310,000 active. AID 1672. P35561;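 active = fluorescence ratio B-score at or below minus 3 SD of library scores, with starting-brightness B-score within 2 SD, cut at about -4.2 in these data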;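 note: channel flux triggered by added potassium and thallium sulfate stimulus; B-score of peak minus minimum fluorescence over baseline after thallium stimulus; more negative B-score means stronger Kir2.1 block with less thallium influx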
ANO1 block = inhibitors of mouse TMEM16A calcium-activated chloride channel. HEK293 TMEM16A/YFP iodide influx fluorescence, ionomycin. 1.2% of 310,000 active. AID 588511. normalized B-score (activity score, 25-100; higher = stronger inhibition) at 10 µM;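 active = ratio plate-corrected score three or more library SD toward inhibition, starting fluorescence score within five deviations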;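 note: score derived from kinetic fluorescence span divided by baseline fluorescence per well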
KCNK9 block = inhibitors of human KCNK9 two-pore domain potassium channel. Q9NPC2. 1.2% of 310,000 active. HEK293 KCNK9, FluxOR thallium flux fluorescence; hits give low values. B-score at 10 µM;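 active = ratio B-score over 3 SD below the library mean, with starting fluorescence within 5 SD of its mean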;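 note: negative B-score means less thallium flux so channel inhibition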
Target sequence (Q9NPC2 whole entry, looked up, the tested form may be a part): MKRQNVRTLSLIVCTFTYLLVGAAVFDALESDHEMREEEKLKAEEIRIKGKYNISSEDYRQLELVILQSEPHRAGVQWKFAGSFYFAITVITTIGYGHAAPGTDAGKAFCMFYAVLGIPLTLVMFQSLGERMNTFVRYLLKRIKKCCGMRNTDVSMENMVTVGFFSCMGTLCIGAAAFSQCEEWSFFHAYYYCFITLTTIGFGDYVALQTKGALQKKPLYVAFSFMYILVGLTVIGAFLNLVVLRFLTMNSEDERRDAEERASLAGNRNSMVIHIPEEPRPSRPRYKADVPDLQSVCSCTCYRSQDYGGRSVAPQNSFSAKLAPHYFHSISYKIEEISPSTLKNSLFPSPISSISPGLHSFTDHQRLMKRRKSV
KCNK9 block conf = confirmation of human KCNK9 potassium channel inhibitors; shares compounds with KCNK9 block; HEK293 KCNK9 cells, FluxOR thallium flux fluorescence; inhibition, % at 10 µM; 43% of 4,900 active;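 active = thallium signal inhibited by more than 5 SD of the compound-free buffer control wells, on both duplicate plates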;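 note: 0% = assay buffer control wells without compound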
Kir21 sel = tests whether KCNK9 modulators also affect mouse Kir2.1; shares compounds with KCNK9 block; Kir2.1 cells, FluxOR thallium flux fluorescence; inhibition, % at 10 µM; 4% of 4,900 active;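 active = thallium signal drop more than 5 SD beyond the mean of the no-compound control wells, seen in both duplicate plates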;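 note: signal is fluorescence rise after thallium addition divided by baseline fluorescence; plate controls were assay buffer only for no effect and full block by chlorpromazine control for full effect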
KCNK9 uninduced = second counter-screen for KCNK9 modulators: effect in non-induced cells; shares compounds with KCNK9 block; non-induced KCNK9-HEK293, FluxOR thallium flux; inhibition, % at 10 µM; 40% of 4,900 active; AID 492997;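 active = thallium signal drop beyond 5 SD of the untreated control mean, on both duplicate plates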;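 note: plate controls were buffer only IC0 wells for no effect and SID17386958 at its maximal inhibitory level for full effect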
TMEM16A reconf = TMEM16A (mouse) chloride channel inhibition, re-confirmation. shares compounds with ANO1 block. 39% of 2,300 active. AID 652189. HEK293 TMEM16A/YFP-H148Q, iodide quench fluorescence; ionomycin added to raise cell calcium. inhibition, % at 10 µM;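 active = mean duplicate percent inhibition, scaled so buffer wells are 0 and the reference blocker 100, over three buffer SD above buffer mean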
TMEM16A Ca cntr = alters calcium mobilization in TMEM16A HEK293 cells, counter-screen. TMEM16A/YFP HEK293, Fluo4 calcium mobilization. 2% of 2,300 active. AID 652231. calcium response (% of ionomycin), % at 10 µM. shares compounds with ANO1 block;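 active = duplicate-averaged calcium signal over 20% of the ionomycin maximum, relative to buffer baseline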;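 note: each well's signal is peak minus trough fluorescence divided by its pre-addition baseline; 0% = buffer wells and 100% = ionomycin wells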
Parental YFP cnt = parental YFP-HEK293 iodide quench counter-screen activity; shares compounds with ANO1 block; ionomycin; YFP ratio F(max-min)/F0 at 10 µM; 2,300 tested, under 10 active;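 active = yellow fluorescent protein signal ratio exceeding the buffer control mean by over 5 SD of those controls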;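 note: ratio is mean of duplicate wells from kinetic YFP trace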
ClC-1 inh = blocks the rat ClC-1 voltage-dependent chloride channel. shares compounds with ANO1 block. ratio percent, % at 10 µM. CHO ClC-1-YFP, iodide influx fluorescence quench; iodide control reads 0, buffer control 100. 2,300 tested, under 10 active;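 active = duplicate-mean ratio percent above the mean of iodide-only control wells, which defines zero, plus 5 of their SD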;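 note: higher percent means stronger block of ClC-1 iodide influx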
KCNK3 confirm = confirmation of human KCNK3 two-pore domain potassium channel inhibitors | ratio percent of control, % at 10 µM | CHO-KCNK3 thallium flux, FluxOR fluorescence; 0% buffer, 100% carvedilol maximal block | 99% of 2,400 active | shares compounds with KCNK3 inh;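 active = ratio percent of control, averaged over triplicates, above buffer control mean plus 5 SD, cut at about 64% in these data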;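 note: ratio is the fluorescence rise from min to max over baseline after thallium stimulus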
KCNK3 uninduced = counter-screen for KCNK3 inhibitors: effect in non-induced cells. non-induced KCNK3 parental cells, FluxOR thallium flux; hits give low values. shares compounds with KCNK3 inh. thallium flux ratio (lower = more inhibition) at 10 µM. 40% of 2,400 active;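 active = thallium flux ratio, averaged over three wells, more than 5 SD below the buffer control mean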;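 note: host cells are CHO cells without KCNK3 induction; ratio is peak minus trough fluorescence over baseline then normalized to buffer controls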
An asterisk follows results filed as active.

How did COC(=O)c1cc(COc2ccc3oc(C)c(C(=O)OC(C)C)c3c2)c(C)o1 do in these assays?
TMEM16A act: inactive; KCNK3 inh: inactive; Kir21 inh: 0.27; ANO1 block: inactive; KCNK9 block: -10.2*; KCNK9 block conf: inactive; Kir21 sel: inactive; KCNK9 uninduced: 46.0%*; KCNK3 confirm: 92.3*; KCNK3 uninduced: 0.142*

Results for Cc1cc(SCC(=O)NCCCN2CCCC2=O)nc2ccccc12 ?
TMEM16A act: inactive; KCNK3 inh: inactive

What do the screens show for `O=c1c2c(-c3ccccc3)csc2ncn1/N=C/c1ccc(O)c([N+](=O)[O-])c1`?
TMEM16A act: inactive; KCNK3 inh: inactive; Kir21 inh: 1.04; ANO1 block: inactive; KCNK9 block: inactive

Results for Cc1ccc(O)c(C(=O)c2cnc3c(c2)COc2ccccc2-3)c1 ?
TMEM16A act: inactive; KCNK3 inh: inactive; Kir21 inh: -0.4; ANO1 block: inactive; KCNK9 block: -14.5*; KCNK9 block conf: 41.0%*; Kir21 sel: inactive; KCNK9 uninduced: 27.5%*; KCNK3 confirm: 96.3*; KCNK3 uninduced: inactive

What do the screens show for `CSCc1c(C(=O)Nc2ccc3c(c2)OCO3)oc2ccccc12`?
TMEM16A act: inactive; KCNK3 inh: -8.72*; Kir21 inh: -1.05; ANO1 block: inactive; KCNK9 block: -9.48*; KCNK9 block conf: 39.0%*; Kir21 sel: inactive; KCNK9 uninduced: 30.0%*; KCNK3 confirm: 123.7*; KCNK3 uninduced: 0.146*

What do the screens show for `CC1(c2nnc(-c3ccncc3)o2)CC(c2cccc(Cl)c2)=NO1` (stereo not drawn)?
TMEM16A act: inactive; KCNK3 inh: inactive; Kir21 inh: 0.85; ANO1 block: inactive; KCNK9 block: inactive

What do the screens show for `Cc1cc(=O)[nH]c(N2CCN(Cc3ccccc3)CC2)n1`?
TMEM16A act: inactive; KCNK3 inh: inactive; Kir21 inh: -1.59; ANO1 block: inactive; KCNK9 block: inactive

What do the screens show for `O=C(N/N=C/c1ccc(N2CCOCC2)cc1)c1ccccc1OCCOc1ccccc1`?
TMEM16A act: inactive; KCNK3 inh: -11.4*; Kir21 inh: 1.57; ANO1 block: inactive; KCNK9 block: -11.9*; KCNK9 block conf: 30.0%*; Kir21 sel: inactive; KCNK9 uninduced: 26.0%*; KCNK3 confirm: 101.3*; KCNK3 uninduced: inactive

How did O=C1CCCN1CC(O)CS(=O)(=O)Cc1ccccc1Cl (stereo not drawn) do in these assays?
TMEM16A act: inactive; KCNK3 inh: inactive; Kir21 inh: -1.17; ANO1 block: inactive; KCNK9 block: inactive

What do the screens show for `COC(=O)C(Cc1ccc(OC(=O)c2ccc(C)cc2)cc1)N1Cc2ccccc2C1=O` (stereo not drawn)?
TMEM16A act: inactive; KCNK3 inh: inactive; Kir21 inh: 0.89; ANO1 block: inactive; KCNK9 block: inactive; KCNK9 block conf: inactive; Kir21 sel: inactive; KCNK9 uninduced: inactive

Results for CCOC(=O)C(C)Sc1cc(CS(=O)(=O)c2ccccc2)nc(-c2ccccc2)n1 (stereo not drawn) ?
TMEM16A act: inactive; KCNK3 inh: -8.76*; Kir21 inh: -0.01; ANO1 block: inactive; KCNK9 block: -10.3*; KCNK9 block conf: 58.0%*; Kir21 sel: inactive; KCNK9 uninduced: 28.0%*; KCNK3 confirm: 125.0*; KCNK3 uninduced: inactive

How did C=C(c1ccc(O)cc1)c1ccc(O)cc1 do in these assays?
TMEM16A act: inactive; KCNK3 inh: inactive; Kir21 inh: 0.59; ANO1 block: 100*; KCNK9 block: -11.2*; KCNK9 block conf: 46.5%*; Kir21 sel: inactive; KCNK9 uninduced: inactive; TMEM16A reconf: 24.5%*; TMEM16A Ca cntr: inactive; Parental YFP cnt: -1.05; ClC-1 inh: -15.0

How did CC1(C)Cc2cccc(Oc3cc(NN4CCCCC4)c([N+](=O)[O-])cc3[N+](=O)[O-])c2O1 do in these assays?
TMEM16A act: inactive; KCNK3 inh: -11.7*; Kir21 inh: -0.81; ANO1 block: inactive; KCNK9 block: -14.4*; KCNK9 block conf: 56.5%*; Kir21 sel: inactive; KCNK9 uninduced: 40.5%*; KCNK3 confirm: 87.7*; KCNK3 uninduced: inactive

What do the screens show for `CC(C)c1ccc(S(=O)(=O)/N=C2\C=C(NS(=O)(=O)c3ccccc3)C(=O)c3ccccc32)cc1`?
TMEM16A act: inactive; KCNK3 inh: inactive; Kir21 inh: -3.03; ANO1 block: 100*; KCNK9 block: -9.37*; KCNK9 block conf: 32.0%*; Kir21 sel: inactive; KCNK9 uninduced: 32.5%*; TMEM16A reconf: 91.0%*; TMEM16A Ca cntr: inactive; Parental YFP cnt: -0.919; ClC-1 inh: -23.5

Results for Cc1ccc(-n2cccn2)c(CN2CCCC(C(=O)c3ccc4c(c3)OCO4)C2)c1 (stereo not drawn) ?
TMEM16A act: inactive; KCNK3 inh: inactive; Kir21 inh: -0.05; ANO1 block: inactive; KCNK9 block: inactive; KCNK9 block conf: inactive; Kir21 sel: inactive; KCNK9 uninduced: inactive

How did COc1ccccc1OCC(=O)Nc1cccc(-c2nc3ccccc3o2)c1 do in these assays?
TMEM16A act: inactive; KCNK3 inh: inactive; Kir21 inh: -0.9; ANO1 block: inactive; KCNK9 block: -11.6*; KCNK9 block conf: 45.0%*; Kir21 sel: inactive; KCNK9 uninduced: inactive; KCNK3 confirm: 113.7*; KCNK3 uninduced: inactive

Results for COC(=O)C(C)Oc1cc(C)ccc1COc1ccc(-n2nc(C)n(C(F)F)c2=O)cc1 (stereo not drawn) ?
TMEM16A act: inactive; KCNK3 inh: inactive; Kir21 inh: 0.35; ANO1 block: inactive; KCNK9 block: inactive; KCNK9 block conf: inactive; Kir21 sel: inactive; KCNK9 uninduced: inactive
